According to the supplement of paper PMC8728848:
The entries come from a sample that favours the strongest signals as a whole.

Experiments:
Assay in all cases: glycan array binding signal (z-score within array); higher = stronger binding
Conditions in all cases: glycan notation: IUPAC condensed, linker removed
[1] = biological target: Fuc(a1-2)Gal(b1-3)GlcNAc(b1-3)[Neu5Ac(a2-6)Gal(b1-4)GlcNAc(b1-6)]Gal(b1-4)Glc
In short: (§1)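 Columns mapping to the same glycan were averaged after glycan names were converted to IUPAC-condensed notation. The data come from 3228 arrays in the Consortium for Functional Glycomics database, limited to those with an available protein sequence. Binding is reported as a within-array Z-score averaged across arrays of one protein sequence and across linkers.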

[2] = biological target: Fuc(a1-2)Gal(b1-3)[Fuc(a1-4)]GlcNAc(b1-2)Man(a1-3)[Fuc(a1-2)Gal(b1-3)[Fuc(a1-4)]GlcNAc(b1-2)Man(a1-6)]Man(b1-4)GlcNAc(b1-4)GlcNAc
In short: as §1

[3] = biological target: Fuc(a1-2)Gal(b1-4)[Fuc(a1-3)]GlcNAc(b1-2)[Fuc(a1-2)Gal(b1-4)[Fuc(a1-3)]GlcNAc(b1-4)]Man(a1-3)[Fuc(a1-2)Gal(b1-4)[Fuc(a1-3)]GlcNAc(b1-2)Man(a1-6)]Man(b1-4)GlcNAc(b1-4)GlcNAc
In short: as §1

[4] = biological target: Fuc(a1-2)Gal(b1-4)[Fuc(a1-3)]GlcNAc(b1-3)GalNAc
In short: as §1

[5] = biological target: Fuc(a1-2)[Gal(a1-3)]Gal(b1-3)GlcNAc(b1-2)Man(a1-3)[Fuc(a1-2)[Gal(a1-3)]Gal(b1-3)GlcNAc(b1-2)Man(a1-6)]Man(b1-4)GlcNAc(b1-4)GlcNAc
In short: as §1

[6] = biological target: Fuc(a1-2)[Gal(a1-3)]Gal(b1-4)GlcNAc(b1-3)GalNAc
In short: as §1

[7] = biological target: Fuc(a1-2)[Gal(a1-3)]Gal(b1-4)[Fuc(a1-3)]GlcNAc(b1-3)GalNAc
In short: as §1

[8] = biological target: Fuc(a1-2)[GalNAc(a1-3)]Gal(b1-4)GlcNAc(b1-3)GalNAc
In short: as §1

[9] = biological target: Fuc(a1-2)[GalNAc(a1-3)]Gal(b1-4)[Fuc(a1-3)]GlcNAc(b1-3)GalNAc
In short: as §1

[10] = biological target: Fuc(a1-3)[Gal(b1-4)]GlcNAc(b1-3)GalNAc
In short: as §1

[11] = biological target: Fuc(a1-3)[Gal(b1-4)]GlcNAc(b1-4)Gal(b1-4)[Fuc(a1-3)]GlcNAc
In short: as §1

[12] = biological target: Gal(a1-2)Gal
In short: as §1

[13] = biological target: Gal(a1-6)Glc
In short: as §1

[14] = biological target: Gal(b1-3)GlcNAc(a1-6)Gal(b1-4)GlcNAc
In short: as §1

[15] = biological target: Gal(b1-3)GlcNAc(b1-2)Man(a1-3)[Gal(b1-3)GlcNAc(b1-2)Man(a1-6)]Man(b1-4)GlcNAc(b1-4)GlcNAc
In short: as §1

[16] = biological target: Gal(b1-3)GlcNAc(b1-3)Gal(b1-4)Glc
In short: as §1

[17] = biological target: Gal(b1-3)GlcNAc(b1-3)Gal(b1-4)GlcNAc(b1-2)Man(a1-3)[Gal(b1-3)GlcNAc(b1-3)Gal(b1-4)GlcNAc(b1-2)Man(a1-6)]Man(b1-4)GlcNAc(b1-4)GlcNAc
In short: as §1

[18] = biological target: Gal(b1-3)GlcNAc(b1-6)GalNAc
In short: as §1

[19] = biological target: Gal(b1-4)GlcNAc(b1-2)[Gal(b1-4)GlcNAc(b1-6)]Man(a1-6)[Gal(b1-4)GlcNAc(b1-2)Man(a1-3)]Man(b1-4)GlcNAc(b1-4)[Fuc(a1-6)]GlcNAc
In short: as §1

[20] = biological target: Gal(b1-4)GlcNAc(b1-3)Gal(b1-4)GlcNAc(b1-3)Gal(b1-4)GlcNAc
In short: as §1

[21] = biological target: Gal(b1-4)GlcNAc(b1-3)Gal(b1-4)GlcNAc(b1-3)Gal(b1-4)GlcNAc(b1-2)[Gal(b1-4)GlcNAc(b1-3)Gal(b1-4)GlcNAc(b1-3)Gal(b1-4)GlcNAc(b1-6)]Man(a1-6)[Gal(b1-4)GlcNAc(b1-3)Gal(b1-4)GlcNAc(b1-3)Gal(b1-4)GlcNAc(b1-2)Man(a1-3)]Man(b1-4)GlcNAc(b1-4)[Fuc(a1-6)]GlcNAc
In short: as §1

[22] = biological target: Gal(b1-4)GlcNAc(b1-3)Gal(b1-4)GlcNAc(b1-3)Gal(b1-4)GlcNAc(b1-3)Gal(b1-4)GlcNAc(b1-2)Man(a1-3)[Gal(b1-4)GlcNAc(b1-3)Gal(b1-4)GlcNAc(b1-3)Gal(b1-4)GlcNAc(b1-3)Gal(b1-4)GlcNAc(b1-2)Man(a1-6)]Man(b1-4)GlcNAc(b1-4)GlcNAc
In short: as §1

[23] = biological target: Gal(b1-4)GlcNAc(b1-3)Gal(b1-4)GlcNAc(b1-3)[Gal(b1-4)GlcNAc(b1-3)Gal(b1-4)GlcNAc(b1-6)]GalNAc
In short: as §1

[24] = biological target: Gal(b1-4)GlcNAc(b1-3)[Gal(b1-4)GlcNAc(b1-6)]Gal(b1-4)GlcNAc
In short: as §1

[25] = biological target: Gal(b1-4)GlcNAc(b1-6)GalNAc
In short: as §1

[26] = biological target: Gal(b1-4)GlcNAc(b1-6)[Gal(b1-4)GlcNAc(b1-3)]GalNAc
In short: as §1

[27] = biological target: Gal(b1-4)GlcNAc6P
In short: as §1

[28] = biological target: Gal3S(b1-4)Glc
In short: as §1

[29] = biological target: Gal3S(b1-4)[Fuc(a1-3)]Glc6S
In short: as §1

[30] = biological target: Gal3S(b1-4)[Fuc(a1-3)]GlcNAc
In short: as §1

[31] = biological target: Gal3S4S(b1-4)GlcNAc
In short: as §1

[32] = biological target: GalNAc4S6S(b1-4)GlcNAc
In short: as §1

[33] = biological target: GlcNAc(b1-2)Man(a1-3)[GlcNAc(b1-4)][GlcNAc(b1-2)Man(a1-6)]Man(b1-4)GlcNAc(b1-4)GlcNAc
In short: as §1

[34] = biological target: GlcNAc(b1-2)[GlcNAc(b1-6)]Man(a1-6)[GlcNAc(b1-2)Man(a1-3)][GlcNAc(b1-4)]Man(b1-4)GlcNAc(b1-4)GlcNAc
In short: as §1

[35] = biological target: GlcNAc(b1-3)Gal(b1-4)GlcNAc
In short: as §1

[36] = biological target: GlcNAc(b1-3)Gal(b1-4)GlcNAc(b1-3)Gal(b1-4)GlcNAc(b1-2)[GlcNAc(b1-3)Gal(b1-4)GlcNAc(b1-3)Gal(b1-4)GlcNAc(b1-6)]Man(a1-6)[GlcNAc(b1-3)Gal(b1-4)GlcNAc(b1-3)Gal(b1-4)GlcNAc(b1-2)Man(a1-3)]Man(b1-4)GlcNAc(b1-4)[Fuc(a1-6)]GlcNAc
In short: as §1

[37] = biological target: GlcNAc(b1-3)[GlcNAc(b1-6)]Gal(b1-4)GlcNAc
In short: as §1

[38] = biological target: GlcNAc(b1-4)GlcNAc(b1-4)GlcNAc(b1-4)GlcNAc(b1-4)GlcNAc
In short: as §1

[39] = biological target: Kdn(a2-3)Gal(b1-3)GalNAc
In short: as §1

[40] = biological target: Man(a1-3)[Man(a1-6)]Man(b1-4)GlcNAc(b1-4)GlcNAc
In short: as §1

[41] = biological target: Man(a1-6)Man
In short: as §1

[42] = biological target: Neu5Ac(a2-3)Gal(b1-3)GalNAc(b1-4)[Neu5Ac(a2-3)]Gal(b1-4)Glc
In short: as §1

[43] = biological target: Neu5Ac(a2-3)Gal(b1-3)[Fuc(a1-4)]GlcNAc(b1-3)Gal(b1-3)[Fuc(a1-4)]GlcNAc
In short: as §1

[44] = biological target: Neu5Ac(a2-3)Gal(b1-4)GlcNAc(b1-3)Gal
In short: as §1

[45] = biological target: Neu5Ac(a2-3)Gal(b1-4)GlcNAc(b1-3)Gal(b1-4)GlcNAc(b1-6)[Gal(b1-3)]GalNAc
In short: as §1

[46] = biological target: Neu5Ac(a2-3)Gal(b1-4)[Fuc(a1-3)]GlcNAc(b1-3)GalNAc
In short: as §1

[47] = biological target: Neu5Ac(a2-3)[GalNAc(b1-4)]Gal(b1-4)GlcNAc(b1-3)GalNAc
In short: as §1

[48] = biological target: Neu5Ac(a2-6)Gal(b1-4)GlcNAc(b1-2)[Neu5Ac(a2-6)Gal(b1-4)GlcNAc(b1-4)]Man(a1-3)[GlcNAc(b1-4)][Neu5Ac(a2-6)Gal(b1-4)GlcNAc(b1-4)Man(a1-6)]Man(b1-4)GlcNAc(b1-4)GlcNAc
In short: as §1

[49] = biological target: Neu5Ac(a2-8)Neu5Ac(a2-3)Gal(b1-3)GalNAc(b1-4)[Neu5Ac(a2-3)]Gal(b1-4)Glc
In short: as §1

B1: Gal 12 (Homo sapiens), Q96DT0 (protein)
chain: MSQPSGGRAPGTRIYSWSCPTVMSPGEKLDPIPDSFILQPPVFHPVVPYVTTIFGGLHAGKMVMLQGVVPLDAHRFQVDFQCGCSLCPRPDIAFHFNPRFHTTKPHVICNTLHGGRWQREARWPHLALRRGSSFLILFLFGNEEVKVSVNGQHFLHFRYRLPLSHVDTLGIFGDILVEAVGFLNINPFVEGSREYPAGHPFLLMSPRLEVPCSHALPQGLSPGQVIIVRGLVLQEPKHFTVSLRDQAAHAPVTLRASFADRTLAWISRWGQKKLISAPFLFYPQRFFEVLLLFQEGGLKLALNGQGLGATSMNQQALEQLRELRISGSVQLYCVHS
- glycan array binding signal (z-score) [1]: -0.876
- glycan array binding signal (z-score) [2]: 6.26
- glycan array binding signal (z-score) [3]: 3.71
- glycan array binding signal (z-score) [4]: 5.15
- glycan array binding signal (z-score) [5]: -0.674
- glycan array binding signal (z-score) [6]: -0.63
- glycan array binding signal (z-score) [7]: 4.56
- glycan array binding signal (z-score) [8]: 0.193
- glycan array binding signal (z-score) [9]: 2.65
- glycan array binding signal (z-score) [10]: 2.44
- glycan array binding signal (z-score) [11]: -0.147
- glycan array binding signal (z-score) [12]: -0.863
- glycan array binding signal (z-score) [13]: -0.527
- glycan array binding signal (z-score) [14]: -0.349
- glycan array binding signal (z-score) [15]: 0.94
- glycan array binding signal (z-score) [16]: -0.471
- glycan array binding signal (z-score) [17]: -0.574
- glycan array binding signal (z-score) [18]: -0.771
- glycan array binding signal (z-score) [19]: 1.75
- glycan array binding signal (z-score) [20]: -0.453
- glycan array binding signal (z-score) [21]: 3.44
- glycan array binding signal (z-score) [22]: 2.32
- glycan array binding signal (z-score) [23]: -0.119
- glycan array binding signal (z-score) [24]: 0.824
- glycan array binding signal (z-score) [25]: 0.417
- glycan array binding signal (z-score) [26]: 0.954
- glycan array binding signal (z-score) [27]: 0.272
- glycan array binding signal (z-score) [28]: 0.451
- glycan array binding signal (z-score) [29]: 3.19
- glycan array binding signal (z-score) [30]: 2.76
- glycan array binding signal (z-score) [31]: 0.103
- glycan array binding signal (z-score) [32]: -0.099
- glycan array binding signal (z-score) [33]: 0.085
- glycan array binding signal (z-score) [34]: -0.54
- glycan array binding signal (z-score) [35]: -0.475
- glycan array binding signal (z-score) [36]: 0.115
- glycan array binding signal (z-score) [37]: -0.57
- glycan array binding signal (z-score) [38]: -0.139
- glycan array binding signal (z-score) [39]: 0.39
- glycan array binding signal (z-score) [40]: -0.172
- glycan array binding signal (z-score) [41]: -0.442
- glycan array binding signal (z-score) [42]: 0.416
- glycan array binding signal (z-score) [43]: -0.082
- glycan array binding signal (z-score) [44]: -0.004
- glycan array binding signal (z-score) [45]: -0.81
- glycan array binding signal (z-score) [46]: 2.37
- glycan array binding signal (z-score) [47]: -0.063
- glycan array binding signal (z-score) [48]: 0.922
- glycan array binding signal (z-score) [49]: -0.299
